Inconclusive results are not listed. Calls of active or inactive are those of the source. Calls follow the shape of the dose curve; as a rule, active = well fitted cell-killing curve with a large enough effect in the repeat runs; inconclusive = weak or mixed curves, or effect the other way; inactive = flat fitted curve, though single readings scatter.
Assay: qHTS RealTime-Glo MT Cell Viability Assay in HEK293 cells - 32 hour (AID 1224868); also: top concentration of the series differs between compounds; nearly all actives have a fitted effect of over 50% in size
Conditions: RealTime-Glo luminescence; series mostly up to 76.8 µM; activity change, negative = cytotoxic: at the top concentration
Description: National Center for Advancing Translational Sciences [NCATS]
NIH Chemical Genomics Center [NCGC]
U.S. Environmental Protection Agency [EPA]
National Institutes of Environmental Health Sciences [NIEHS]
National Toxicology Program [NTP]
U.S. Food and Drug Administration [FDA]
Measure of cell viability is critical in the cell-base assay. Analysis of cell viability is necessary for the characterization of cell responses to cytotoxic drugs and environmental stress. A RealTime-Glo MT Cell Viability Assay to monitor cell viability in real time of continues cell culture during 40 hours of compound treatment was used to screen Tox21 10K library compounds in Hek293 cells. The RealTime-Glo MT Cell Viability Assay is a nonlytic, homogeneous, bioluminescent method to measure cell viability in real time using a simple, plate-based method. The assay involves adding NanoLuc luciferase and a cell-permeant prosubstrate to cells in culture. Viable cells reduce the proprietary prosubstrate to generate a substrate for NanoLuc luciferase. This substrate diffuses from cells into the surrounding culture medium, where it is rapidly used by the NanoLuc Enzyme to produce a luminescent signal. The signal correlates with the number of viable cells, making the assay well suited for cytotoxicity studies.
Tox21 Assay Protocol Summary:
The mixture of Hek293 cell suspension and reagents were dispensed at 600cells/6 ul/well in 1536-well tissue culture treated black solid bottom plates using a Multidrop dispenser. After the assay plates were incubated at a 37 C/5% CO2 incubator for 5 hours, 23 nL of compounds dissolved in DMSO, positive and negative controls was transferred to the assay plate by a pintool work station. The plates were incubated at 37 C for 40 hours. The luminescence intensity were measured at 0h, 8h, 16h, 24h, 32h and 40h time points using ViewLux plate reader during compound treatment.
% is scaled to controls: 0 for no effect and ±100 for the full control effect.

Row | Compound | activity change, negative = cytotoxic
1 | C/C(Cl)=C/CCl | 16.3% (inactive)
2 | COC(=O)c1ccc(NC(C)=O)cc1OC | -0.28% [at 35.3 µM] (inactive)
3 | COc1ccc2cc(CCC(C)=O)ccc2c1 | -10.2% [at 35.3 µM] (inactive)
4 | CCN1CCN(C(=O)N[C@@H](C(=O)N[C@@H]2C(=O)N3C(C(=O)O)=C(CSc4nnnn4C)CS[C@H]23)c2ccc(O)cc2)C(=O)C1=O | 13.2% [at 35.3 µM] (inactive)
5 | Clc1ccc2c(c1)Nc1ccccc1S2 | -20% [at 35.3 µM] (inactive)
6 | C[C@@H](CN1CC(=O)NC(=O)C1)N1CC(=O)NC(=O)C1 | -3.65% [at 35.3 µM] (inactive)
7 | C=CCON/C(CCC)=C1\C(=O)CC(C)(C)C(C(=O)OC)=C1O | 2.65% (inactive)
8 | CC(C)(C)C(=O)NCCCC(=O)O | 5.01% [at 35.3 µM] (inactive)
9 | CN(C)CCC[C@@]1(c2ccc(F)cc2)OCc2cc(C#N)ccc21 | -10.1% [at 35.3 µM] (inactive)
10 | Cc1cc(N)no1 | 14% (inactive)
11 | O=Cc1ccccc1S(=O)(=O)O | 5.27% (inactive)
12 | Cc1ccc(OC(=O)CC(C)C)cc1 | 3.51% (inactive)
13 | C/C=C/C(=O)CCCC | 2.22% (inactive)
14 | Clc1cc(Cl)c(Cl)c(Cl)c1Cl | 4.3% (inactive)
15 | CNCCc1ccccn1 | 0.774% [at 35.3 µM] (inactive)
16 | CCO/C=C1\N=C(c2ccccc2)OC1=O | 6.01% (inactive)
17 | C/C(=N\O)c1ccc(OCC(=O)N2CCCCC2)cc1 | -11.7% [at 35.3 µM] (inactive)
18 | Cc1ccc2cccnc2c1 | 18.5% (inactive)
19 | O=c1c(O)c(O)c1=O | -0.609% (inactive)
20 | CC1(C)C(=O)C(C)(C)C1=O | 4.64% (inactive)

Row | Compound | activity change, negative = cytotoxic
21 | CC(=O)Oc1ccc(C(C)=O)cc1 | -7.95% (inactive)
22 | CC(CN1CC(=O)NC(=O)C1)N1CC(=O)NC(=O)C1 (stereo not given) | -1.26% (inactive)
23 | CCc1ccc(CC)cc1 | 7.8% (inactive)
24 | NNC(=O)OCc1ccccc1 | -1.55% (inactive)
25 | NNC(=O)CCCCC(=O)NN | 0.521% (inactive)
26 | CCCCC(O)/C=C(C)/C=C/C=C/C(=O)N1CCCC1=O (stereo not given) | 8.21% [at 35.3 µM] (inactive)
27 | CC(C)(C)c1ccc(N)cc1 | -5.61% (inactive)
28 | CCCCCCCCCCCBr | -0.939% [at 35.3 µM] (inactive)
29 | CNC(C)=O | 3.42% (inactive)
30 | CC[N+](C)(CC)CC | 12.9% (inactive)
31 | O=S(=O)(O)c1cc(I)c(O)c2ncccc12 | 5.19% [at 35.3 µM] (inactive)
32 | CCCCCCCCC1CO1 (stereo not given) | -0.886% (inactive)
33 | CC/C=C\CCOC(=O)c1ccccc1 | -28.5% (inactive)
34 | O=C1c2ccccc2C(=O)N1CO | -8.35% (inactive)
35 | Cc1nc2ccc(Cl)cc2[nH]1 | 6.41% (inactive)
36 | C[C@]12C=CC(=O)C=C1[C@@H](F)C[C@@H]1[C@@H]2[C@@H](O)C[C@@]2(C)[C@H]1CC[C@]2(O)C(=O)CO | 1.05% [at 35.3 µM] (inactive)
37 | CC(C)(C)C(=O)CCc1ccc(Cl)cc1 | 8.64% (inactive)
38 | C=CCCCCCCCCCCCCCC | -0.171% [at 15.8 µM] (inactive)
39 | CSC(=O)c1cccc2nnsc12 | 1.69% (inactive)
40 | O=Cc1ccc(C(=O)O)cc1 | 3.43% (inactive)

Reference: PubChem BioAssay (Tox21)
